PubChem BioAssay (Tox21)
Inconclusive results are not listed. Values without a mark were called inactive. Unless noted, calls follow the shape of the dose curve; as a rule, active = well fitted activation curve with a large enough effect in the repeat runs; inconclusive = weak or mixed curves; inactive = no such curve, though single readings can be large or run the other way.

assay: qHTS assay for small molecules that induce genotoxicity in human embryonic kidney cells expressing luciferase-tagged ATAD5 (AID 651632); conditions: HEK293T ATAD5-luciferase induction, 16 h; series mostly up to 83.3 µM; activation: at the top concentration; also: nearly all actives have a fitted effect of over 15% in size
Summary of the method: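 Reporter cells (HEK293T) express luciferase-tagged ATAD5, a protein that accumulates after DNA damage. Treat 16 hr at 37C/5% CO2, add Amplite, wait 30 min at RT, and read luminescence.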
% is scaled to controls: 0 for no effect and ±100 for the full control effect.

Compound | activation
CC(C)(O)Cc1ccccc1 | -0.857%
Cc1ccccc1Br | -1.8%
CC12CCC(CC1=O)C2(C)C (configuration not stated) | 1.93%
C=C(C)C1CC=C(C)C(O)C1 (configuration not stated) | 2.05% [at 95.3 µM]
CC1CCN(CCCC(=O)c2ccc(F)cc2)CC1 | 2.26%
C1CCCCCCCCCCC1 | 0.696% [at 39.1 µM]
COC(=O)[C@H]1[C@H]2C[C@@H]3c4[nH]c5cc(OC)ccc5c4CCN3C[C@H]2C[C@@H](OC(=O)COc2ccc(OC)cc2)[C@@H]1OC | -7.71%
CC1=CC(=O)CCC1 | -1.88%
CCOC(=O)[C@H](CCc1ccccc1)N[C@@H](C)C(=O)N1CCC[C@H]1C(=O)O | -3.09%
CCCCCC[C@@H](CCC)C(=O)O | 3.98%
CCCCC1CCCCC(=O)O1 (configuration not stated) | -0.954%
CC1=CCC2C(C1)C2(C)C (configuration not stated) | 2.43%

assay: qHTS assay for small molecule agonists of the p53 signaling pathway - cell viability (AID 651633; calls by dose curve;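 also: p53RE-bla HCT reporter cells with a stable beta-lactamase p53 reporter; nearly all actives have a fitted effect of over 30% in size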); conditions: p53RE-bla HCT-116 viability, ATP luminescence, 16 h; series mostly up to 83.3 µM; activity change, negative = cytotoxicity: at the top concentration
Summary of the method: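 p53RE-bla cells, seeded at 4,000 per well and rested 5 h at 37 C/5% CO2, received compounds in DMSO for 16 h at 37 C. CellTiter-Glo was then added, and luminescence was read after 30 min at room temperature to gauge cytotoxicity.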

Compound | activity change, negative = cytotoxicity
CC(=O)OC(C)(C)C | -5.97%
CC(C)(O)c1ccccc1 | -5.49%
OCC(CO)(CO)COCC(CO)(CO)CO | -10.3%
C[C@H](O)C(=O)Nc1c(I)c(C(=O)NC(CO)CO)c(I)c(C(=O)NC(CO)CO)c1I | -10.7% [at 39.1 µM]
CSc1ccc(C=O)cc1 | -3.18%
NCC[C@H](O)C(=O)N[C@@H]1C[C@H](N)[C@@H](O[C@H]2O[C@H](CN)[C@@H](O)[C@H](O)[C@H]2O)[C@H](O)[C@H]1O[C@H]1O[C@H](CO)[C@@H](O)[C@H](N)[C@H]1O | 9.73%
CCN1CCN(c2cc3c(cc2F)c(=O)c(C(=O)O)cn3C2CC2)CC1 | 17.5%
CCCCCCCCCCCCCCC | 5.48%
C/C=C1\C(=O)C[C@H]2[C@@H]3CCC4=CC(=O)CC[C@]4(C)[C@H]3CC[C@]12C | -25%
c1cc(CN2CCCCC2)cc(OCCCNc2nc3ccccc3s2)c1 | -6.26%
